About 1,200 (92%) of roughly 1,300 compounds were called active.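 How the source made its calls: active means inhibition of the VIM-2 beta-lactamase enzyme above about 11% from the earlier first-round screen (limit read from the data); inactive means the rest.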 So high a share suggests a set chosen from earlier hits. Only a sample is shown.
Each molecule was assayed on VIM-2 metallo-beta-lactamase (Pseudomonas aeruginosa) (assay: VIM-2 metallo-beta-lactamase inhibitors, confirmation, biochemical, epi-absorbance, hits shared with IMP-1 screen (AID 2187;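 further: 0% = VIM-2 with DMSO and 100% = buffer wells without enzyme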)). Conditions: purified VIM-2, nitrocefin hydrolysis, at 5.6 µM, stronger effect = higher value.
For `Cc1cc(=O)oc2c(C)c(OCC(=O)N3CCN(Cc4ccc5c(c4)OCO5)CC3)ccc12`, the inhibition was 58.3% (active). In the case of `Cc1cc(OCc2cc(C(=O)O)oc2C)c2c3c(c(=O)oc2c1)CCCC3`, the inhibition is reported as 73.5% (active).

— PubChem BioAssay AID2187 (The Scripps Research Institute Molecular Screening Center, 2009)
